Source: PubChem BioAssay AID2013 (Sanford-Burnham Center for Chemical Genomics, 2009)
Among all 290,000 compounds or so, about 370 (0.13%) were called active. The sample holds actives, similar compounds and a random draw of the others, so the mix is not that of the screen. Entries with a potency or affinity are not part of this list. Unmarked numbers belong to inactive results.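 The calls were made as follows: active = spots per cell inhibited over 60%, with over 100 cells counted and total cytoplasm intensity under 500,000; inconclusive = wells with under 100 cells, flagged as likely toxic; inactive = the rest.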

molecular target: G-protein coupled receptor 55 (Homo sapiens) (UniProt Q9Y2T6); assay: inhibition of LPI-stimulated GPR55 beta-arrestin translocation – imaging, U2OS, beta-arrestin-GFP, LPI agonist, primary screen (AID 2013); settings: LPI antagonism, at 10 µM, hits give high values;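 also: U2OS cells stably carrying GPR55 and arrestin-GFP stimulated by 5 µM LPI near EC80; imaged beta-arrestin-GFP aggregate spots per cell after agonist stimulation; plate controls were LPI-stimulated DMSO wells for no effect and DMSO wells without LPI for full effect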
Sequence (Q9Y2T6 whole entry, looked up): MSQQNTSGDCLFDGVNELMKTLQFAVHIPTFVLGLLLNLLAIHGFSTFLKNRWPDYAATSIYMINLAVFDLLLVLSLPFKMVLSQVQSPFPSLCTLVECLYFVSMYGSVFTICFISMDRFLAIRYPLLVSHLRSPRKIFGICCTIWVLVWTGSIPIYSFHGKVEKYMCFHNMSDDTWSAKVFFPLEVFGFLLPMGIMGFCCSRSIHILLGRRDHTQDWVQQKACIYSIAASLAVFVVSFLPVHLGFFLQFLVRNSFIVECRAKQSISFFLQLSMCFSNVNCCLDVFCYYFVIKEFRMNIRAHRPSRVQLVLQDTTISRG

Row | Structure (SMILES) | inhibition
1 | CCCN1C=CC(=CC=C(C#N)C#N)C=C1 | 52.4%
2 | COCCN1C=C(C(=O)OC)C(c2cc3c(cc2Br)OCO3)C(C(=O)OC)=C1 | 1%
3 | C=CCCc1ccc(C#N)c(SCc2c(C(=O)OCC)c3cc(OC(C)=O)c(Br)cc3n2C)n1 | -23.2%
4 | O=C(NCc1ccccn1)c1ccc(CNS(=O)(=O)c2cccc(C(F)(F)F)c2)cc1 | 3.1%
5 | CCOC(=O)c1ccc(NC(=S)N2CCC(O)CC2)cc1 | 1%
6 | Fc1ccc(NC(=S)NC2CCN(Cc3ccccc3)CC2)cc1 | 28.1%
7 | CC1CCN(CCc2nc3cc(NS(=O)(=O)c4ccccc4)ccc3n2C)CC1 | -11.2%
8 | CCOC(=O)c1c(CSC(=N)N)n(-c2ccc(Br)cc2)c2cc(Br)c(OC(C)=O)cc12 | 89.3% (active)
9 | CN1C(=O)[C@H]2[C@@H](/C=C/c3ccccc3)N3C(=O)CN(CC4CC4)C(=O)[C@@]3(C)[C@H]2C1=O | 7.6%
10 | COc1ccc(-c2csc3ncnc(Oc4cccc5ccc(C)nc45)c23)cc1 | 7.8%
11 | CCCCCCOC(=O)c1ccc(NC(=O)c2cc(OC)c(OC)c(OC)c2Br)cc1 | -0.3%
12 | CCOC(=O)c1c(NC(=O)c2ccnn2C)sc(C)c1C | 1.1%
13 | Cc1[nH]nc(SCC(=O)N2CCCCC2)c1[N+](=O)[O-] | -23.3%
14 | c1ccc2c(c1)OCC(c1csc3ncnc(N4CCCCC4)c13)O2 (stereo unspecified) | 6%
15 | CCOC(=O)c1cc2c(=O)n3ccccc3nc2n(Cc2ccccc2Cl)c1=N | 38.5%
16 | COc1ccc(CS(=O)(=O)/C(Cl)=C(/Cl)C(=O)Nc2ccc(OC)nc2)cc1 | 2%
17 | O=C1CC(SC(=Nc2ccccc2)Nc2ccccc2)C(=O)N1c1cccc(Cl)c1 (stereo unspecified) | 17.2%
18 | Cc1cc(NS(=O)(=O)c2ccc(NC(=O)C(C)Oc3ccc(C(C)C)cc3)cc2)no1 (stereo unspecified) | -4.7%
19 | S=c1[nH]nc(CSCc2ccccc2Cl)n1-c1ccccc1 | 1%
20 | O=C(COC(=O)C1CC2C=CC1C2)Nc1cccc(S(=O)(=O)N2CCCCC2)c1 (stereo unspecified) | -15.5%
21 | O=C1NC(=O)N(Cc2ccccc2F)C1=O | -13.9%
22 | COc1cc(/C=C2/C(=O)NN(c3ccc(C)c(Cl)c3)C2=O)cc([N+](=O)[O-])c1O | 2.2%
23 | Cc1cc(O)c(C(C)C)cc1C1(c2cc(C(C)C)c(O)cc2C)OC(=O)c2ccccc21 | 6.1%
24 | CCCc1nc2c(=O)n(C)c(=O)nc-2n(C)n1 | -5.2%
25 | Cc1sc2nc(CC(=O)NN)[nH]c(=O)c2c1C | 6.8%
26 | O=C(O)C1C(C(=O)O)C1(c1ccccc1)c1ccccc1 (stereo unspecified) | -6.8%
